According to PubChem BioAssay AID1463 (National Center for Advancing Translational Sciences (NCATS), 2008):
The campaign covered roughly 280,000 compounds. About 2,600 (0.93%) were called active. Entries that show only a call come without a potency. Roughly 8% stayed inconclusive and do not appear here. Calls follow the shape of the dose curve; as a rule, active = well fitted curve in the direction sought with a large enough effect; inconclusive = small, poorly fitted or top-dose-only effect; inactive = flat fitted curve, though single readings scatter. Many of the other results were omitted from the sample, so actives are more common in it than they were.

Assay: Counterscreen qHTS for Inhibitors of Tau Fibril Formation, Fluorescence Polarization; also: nearly all actives have a fitted effect of over 55% in size
Settings: tau K18 P301L (four-repeat tau fragment) Alexa594 fluorescence, heparin fibrillization; series mostly up to 57.7 µM
Summary of the method: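 Human K18 P301L tau (15 uM unlabeled plus 0.24 uM Alexa 594-labeled, final) in 100 mM sodium acetate pH 7 was mixed with compound and 20 uM heparin and incubated 6 hr at 37 C.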
Potency is read from the fitted curve at half-maximal effect; tags tell the direction and shape of the fitted curve or compound fluorescence and quenching.

SMILES | Potency
COc1ccc(Cl)cc1NC(=O)c1sc2nc3c(cc2c1N)CN(C)CC3 | 10 µM [quencher] (active)
O=C(CC(c1cccs1)N1Cc2ccccc2C1=O)Nc1ccc(F)c(F)c1 (stereo unspecified) | inactive
Cc1ccc(Nc2nc(-c3ccc(O)cc3O)cs2)nc1 | 8.91 µM [quencher] (active)
Cc1nc(NNC(=O)c2ccccc2)cc(-c2ccccc2)n1 | inactive
O=C(CC1SC(=Nc2ccccc2)N(Cc2ccccn2)C1=O)Nc1cccc(Cl)c1 (stereo unspecified) | 10 µM [quencher] (active)
COc1ccc(C)cc1NC(=O)CCc1c(C)nn(-c2ccc(N3CCOCC3)nn2)c1C | inactive
O=C(CSc1nc2ccccc2s1)Nc1ccc(C(=O)O)cc1 | inactive
COc1cccc(Nc2nc3ccccc3c3nncn23)c1 | inactive
c1ccc(Nc2n[nH]nc2-c2ccccc2)cc1 | inactive
Cc1ccc(C2CCN(C(=O)c3cnn(-c4ccccc4Cl)c3C3CCN(C(=O)OC(C)(C)C)CC3)C2)cc1 (stereo unspecified) | inactive
O=C(NCC(c1ccc2c(c1)OCO2)N1CCN(c2ccccc2)CC1)C(=O)Nc1ccccc1F (stereo unspecified) | inactive
CN(C)c1ccc(C(CNC(=O)c2ccc(F)cc2)c2c[nH]c3ccccc23)cc1 (stereo unspecified) | 25.1 µM [quencher] (active)
CC(C)(C)OC(=O)N1CCC(c2c(C(=O)N3CCN(c4cccc(Cl)c4)CC3)cnn2-c2cccc(Cl)c2)CC1 | inactive
CCOC(=O)c1cccc(NC(=O)Cn2cnc3nc4c(cc3c2=O)CCCC4)c1 | inactive
CCOC(=O)C1=C(C)NC(SC)=NC1c1ccccc1 (stereo unspecified) | inactive
COc1ccc(Nc2ncnc3ccc(OC)cc23)cc1 | inactive
CCn1c(CN2CCC(C)CC2)nc2cc(NC(=O)c3ccccc3[N+](=O)[O-])ccc21 | inactive
Cc1c(NC(=O)C(C)(C)C)cccc1-c1nc2ccccc2s1 | inactive
O=c1[nH]c(N2CCN(Cc3ccc4c(c3)OCO4)CC2)nc2c1CCCC2 | inactive
CCC(=O)N1CCc2cc(CNS(=O)(=O)c3ccc(Br)s3)ccc21 | inactive
CCc1ccc(NC(=O)c2cnc3c(-c4ccccc4)c(C)nn3c2C)cc1 | inactive
Cc1ccc(S(=O)(=O)NCc2nc3nc(C)cc(C)n3n2)cc1 | inactive

SMILES | Potency
COc1ccc(C(=O)NCC(c2ccc(N(C)C)cc2)N2CCc3ccccc32)c(OC)c1 (stereo unspecified) | inactive
CCCCNc1nc2c(c(=O)n(C)c(=O)n2C)n1Cc1cccc(OC)c1 | inactive
Fc1ccc2[nH]c3c(N4CCN(Cc5ccc6c(c5)OCO6)CC4)ncnc3c2c1 | 25.1 µM [quencher] (active)
Cc1ccc(NC(=O)c2cc(-c3ccc(C)o3)nc3ccccc23)nc1 | inactive
CSc1nc(=O)c2c(n1C)NC(=O)CC2c1ccccc1OC(C)C (stereo unspecified) | inactive
COc1ccc(C2CC(=O)Nc3cc(C)c(C)cc32)c(OC)c1OC (stereo unspecified) | inactive
O=C(N/N=C/c1c(Cl)[nH]c2ccccc12)c1sc2ccccc2c1Cl | 10 µM [quencher] (active)
CCN1CCN(C(=O)c2cc3cc4ccc(OC)cc4nc3s2)CC1 | inactive
Cc1nn(CC(=O)NCCc2ccccc2)c(=O)c2c1sc1ccccc12 | inactive
O=C(N/N=C/c1ccc([N+](=O)[O-])o1)c1cccc(S(=O)(=O)N2CCOCC2)c1 | inactive
CCn1c(-c2cc(OC)ccc2OC)csc1=Nc1c(C)n(C)n(-c2ccccc2)c1=O | inactive
CC(C)c1ccc(S(=O)(=O)Nc2ccc(O)c(Sc3nc4ccccc4s3)c2)cc1 | 14.1 µM [quencher] (active)
CSc1nc(-c2ccccc2)nc(C(Cl)Cl)n1 | inactive
CC(=O)N1CCCc2cc(S(=O)(=O)N3CCC(C(=O)NCc4ccc(F)cc4)CC3)ccc21 | inactive
COc1ccc(-n2nnc(-c3nsc(NC(=O)c4ccc(C)c(C)c4)n3)c2C)cc1Cl | inactive
CCc1nnc(NC(=O)C2CCCN2S(=O)(=O)c2ccccc2)s1 (stereo unspecified) | inactive
Clc1ccc(Nc2nc(-c3cccs3)cs2)nc1 | 14.1 µM [quencher] (active)
CCS(=O)(=O)N1CCc2cc(C(=O)N3CCN(c4ccccc4OC)CC3)ccc21 | inactive
O=C(N/N=C/c1ccccn1)c1cccnc1 | inactive
Cc1c(C(=O)Nc2ccccc2)sc2nc3n(c(=O)c12)CCCCC3 | inactive
Fc1cc(F)c2nc(Nc3nc4c(F)cccc4s3)sc2c1 | inactive
CCN1CCN(c2ncnc3c2cnn3-c2ccc(C)c(C)c2)CC1 | inactive

SMILES | Potency
CCOc1ccc(-n2c(C)nc3c(cnn3-c3ccc(C)cc3)c2=O)cc1 | inactive
O=C(CCCN1C(=O)/C(=C\c2ccco2)SC1=S)Nc1cccc2ccccc12 | inactive
O=C(Cn1cc(SCc2ccccc2)c2ccccc21)N1CCCCC1 | inactive
COc1ccc(S(=O)(=O)c2c(Nc3ccc(C)cc3)sc(C(=O)c3ccc(C)cc3)c2N)cc1 | inactive
CC1(C)N=C(SCc2ccccc2Cl)c2ccccc2N1 | 12.6 µM [quencher] (active)
CC(C)(C)c1ccc(NC(=O)NCc2ccco2)cc1 | inactive
COc1ccc(NC(=O)CCN2C(=O)/C(=C/c3ccc4c(c3)OCO4)SC2=S)cc1 | inactive
CCN(CCCNC(=O)c1ccc(Sc2ccc(C)cc2)c(NC(C)=O)c1)c1cccc(C)c1 | inactive
CCn1cc(NC(=O)Nc2ccc(OC)c(OC)c2)c(C(N)=O)n1 | inactive
COc1cccc(/C=N/Nc2cc(C)nc(-c3ccccc3O)n2)c1O | 8.91 µM [quencher] (active)
COc1cccc(Nc2nc(N)c([N+](=O)[O-])c(NCc3ccco3)n2)c1 | 3.16 µM [quencher] (active)
O=C(COC(=O)c1c2c(nc3ccccc13)/C(=C\c1cccs1)CCC2)Nc1ccccc1Cl | inactive
CCOc1cc(C2C(C(=O)Nc3ccc(OC)cc3)=C(C)Nc3nc(SC)nn32)ccc1O (stereo unspecified) | inactive
Cc1ccc2nc(-c3ccc(O)cc3)c(Nc3ccc4c(c3)OCO4)n2c1 | 17.8 µM [quencher] (active)
COc1ccc(/C=N/NC(=O)c2cccc(C(F)(F)F)c2)cc1 | inactive
Nc1cccc(CCc2nc3ccccc3[nH]2)c1 | inactive
Cc1ccc(C)c(N2CCN(C(=O)Cn3ncc4c(=O)oc5ccc(C)cc5c43)CC2)c1 | inactive
COc1ccc(Nc2ncnc3sc(-c4ccccc4)cc23)c(OC)c1 | 14.1 µM [quencher] (active)
CCOC(=O)c1ccc(CSc2nnc3cc(C)c4ccccc4n23)cc1 | inactive
COc1ccc(OC)c(NC(=O)CCN2CCC(C)CC2)c1 | inactive
Cc1cccc(C(=O)Nc2ccc(-c3nc4ncccc4o3)cc2C)c1 | inactive
Cc1ccc(C)c(N2CCN(c3ccc4cc(S(=O)(=O)N5CCC(C)CC5)ccc4n3)CC2)c1 | inactive
